This is an account of results in PubChem BioAssay (NCI).

Assay [1] can be described thus: NCI Yeast Anticancer Drug Screen. Data for the rad50 strain (AID 155).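 Further: 0% = growth of vehicle-only cultures of the same strain.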 Conditions: S. cerevisiae rad50 strain growth inhibition, active compounds read high. The method, boiled down:
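A DNA repair-deficient yeast mutant serves as the test organism; compound-induced growth inhibition is calculated against vehicle-treated cells.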

Assay [2] can be described thus: NCI Yeast Anticancer Drug Screen. Data for the mec2-1 strain (AID 157). Conditions: S. cerevisiae mec2-1 strain, active compounds read high. The procedure, abridged: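 Mutant yeast (mec2-1) grown with compound; growth inhibition relative to vehicle control reported.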
The nature of assay [3]: NCI Yeast Anticancer Drug Screen. Data for the sgs1 mgt1 strain (AID 161).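 Further: 0% = growth of cultures given vehicle only.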 Conditions: S. cerevisiae sgs1 mgt1 strain, active compounds read high. The procedure, abridged:
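Growth of a repair-deficient yeast mutant was monitored after compound treatment and expressed as inhibition relative to vehicle-treated cultures.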

Assay [4] can be described thus: NCI Yeast Anticancer Drug Screen. Data for the cln2 rad14 strain (AID 165).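 Further: 0% = growth equal to vehicle treated cultures.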 Conditions: S. cerevisiae cln2 rad14 strain, active compounds read high. The method, boiled down: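 Readout is yeast growth inhibition versus vehicle-treated controls, using a strain with cln2 and rad14 alterations exposed to compound.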
A short description of assay [5]: NCI Yeast Anticancer Drug Screen. Data for the bub3 strain (AID 167). Conditions: S. cerevisiae bub3 mutant strain, active compounds read high. The procedure, abridged: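 Inhibition values come from growth of compound-treated mutant yeast normalised to vehicle-treated controls.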
Assay [6] is described as follows: NCI Yeast Anticancer Drug Screen. Data for the mlh1 rad18 strain (AID 175). Conditions: S. cerevisiae mlh1 rad18 strain growth inhibition, active compounds read high. The procedure, abridged: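 Genetically defined yeast (DNA repair-deficient) exposed to compounds; growth inhibition determined relative to vehicle.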
Where [7] appears, read: at 5.0 µM (retest, dose inferred, filed as 0.5).
Where [8] appears, read: at 50.0 µM (retest, dose inferred, filed as 5.0).

This is part of a sample that, as a whole, favours compounds with a hit. Of some 79,000 tested, about 15% had one in any assay. Values without a mark were called inactive. Activity calls are given as the source filed them. No stated cut-off is given here; in the data, active means growth inhibition above about 70%; inactive means the rest.

Turning to `Cc1ccccc1NC(=O)C1C(=O)N(c2ccccc2C)C(=O)/C1=N/O` (configuration not stated), the growth inhibition in assay [1] (setting [7]) was -21%; in assay [1] (setting [8]), 3%; in assay [1] (at 50.0 µM) it was -21.4%; in assay [2] (setting [7]) it was 3%; in assay [2] (setting [8]) it was 4%; in assay [2] (at 50.0 µM) it was 2.95%. For the same compound, the growth inhibition in assay [3] (setting [7]) is -4%; in assay [3] (setting [8]) it was -19%; in assay [3] (at 50.0 µM), -4.55%; in assay [4] (setting [7]) it was -6%; in assay [4] (setting [8]), 6%; in assay [4] (at 50.0 µM), -26.6%. For the same compound, the growth inhibition in assay [5] (setting [7]) was 0%; in assay [5] (setting [8]), 1%; in assay [5] (at 50.0 µM) it was -5.25%; in assay [6] (setting [7]), -1%; in assay [6] (setting [8]) it was -2%; in assay [6] (at 50.0 µM) it was 3.65%.

Turning to `Cc1occc1C(=S)Nc1ccc(Cl)c(COC(C)(C)C)c1`, the growth inhibition in assay [1] (setting [7]) is 26%; in assay [1] (setting [8]), 74% (active); in assay [1] (at 50.0 µM), 78.9% (active); in assay [2] (setting [7]) it was 6%; in assay [2] (setting [8]), 74% (active); in assay [2] (at 50.0 µM), 84.3% (active). Moreover, the growth inhibition in assay [3] (setting [7]) is 17%; in assay [3] (setting [8]), 84% (active); in assay [3] (at 50.0 µM) it was 85.7% (active); in assay [4] (setting [7]), 22%; in assay [4] (setting [8]), 86% (active); in assay [4] (at 50.0 µM) it was 84.8% (active). In addition, the growth inhibition was 26% in assay [5] (setting [7]); 90% (active) in assay [5] (setting [8]); 86.2% (active) in assay [5] (at 50.0 µM); 19% in assay [6] (setting [7]); 85% (active) in assay [6] (setting [8]); 78.5% (active) in assay [6] (at 50.0 µM).

Consider `CCCCCCC(=O)Nc1ccc(OC(=O)CCCCCC)c(=O)cc1`, for which the growth inhibition in assay [1] (setting [7]) was 8%; in assay [1] (setting [8]), 99% (active); in assay [1] (at 50.0 µM), 98.8% (active); in assay [2] (setting [7]), 36%; in assay [2] (setting [8]), 100% (active); in assay [2] (at 50.0 µM) it was 99.2% (active). Moreover, the growth inhibition in assay [3] (setting [7]) was 33%; in assay [3] (setting [8]), 99% (active); in assay [3] (at 50.0 µM), 99.3% (active); in assay [4] (setting [7]), -14%; in assay [4] (setting [8]) it was 99% (active); in assay [4] (at 50.0 µM) it was 98% (active). The growth inhibition is 15% in assay [5] (setting [7]); 99% (active) in assay [5] (setting [8]); 99.2% (active) in assay [5] (at 50.0 µM); 26% in assay [6] (setting [7]); 99% (active) in assay [6] (setting [8]); 98.5% (active) in assay [6] (at 50.0 µM).

As to `O=C1CSC(=S)N1Cc1ccccc1Cl`, the growth inhibition in assay [1] (setting [7]) was 15%; in assay [1] (setting [8]), 93% (active); in assay [1] (at 50.0 µM) it was 98.9% (active); in assay [2] (setting [7]), 6%; in assay [2] (setting [8]), 97% (active); in assay [2] (at 50.0 µM), 96.2% (active). The growth inhibition is 11% in assay [3] (setting [7]); 98% (active) in assay [3] (setting [8]); 97.9% (active) in assay [3] (at 50.0 µM); 2% in assay [4] (setting [7]); 81% (active) in assay [4] (setting [8]); 97.3% (active) in assay [4] (at 50.0 µM). Moreover, the growth inhibition in assay [5] (setting [7]) was -1%; in assay [5] (setting [8]) it was 94% (active); in assay [5] (at 50.0 µM), 95.2% (active); in assay [6] (setting [7]), 11%; in assay [6] (setting [8]), 98% (active); in assay [6] (at 50.0 µM), 99% (active).

As for `O=[N+]([O-])c1cc(Cl)cc(C(c2cc(Cl)cc([N+](=O)[O-])c2O)C(Cl)(Cl)Cl)c1O`, the growth inhibition was 52% in assay [1] (setting [7]); 94% (active) in assay [1] (setting [8]); 97.7% (active) in assay [1] (at 50.0 µM); 50% in assay [2] (setting [7]); 98% (active) in assay [2] (setting [8]); 98.4% (active) in assay [2] (at 50.0 µM). Also, the growth inhibition in assay [3] (setting [7]) was 38%; in assay [3] (setting [8]) it was 92% (active); in assay [3] (at 50.0 µM), 98.1% (active); in assay [4] (setting [7]), 36%; in assay [4] (setting [8]), 96% (active); in assay [4] (at 50.0 µM) it was 97% (active). Further, the growth inhibition in assay [5] (setting [7]) was 33%; in assay [5] (setting [8]) it was 96% (active); in assay [5] (at 50.0 µM), 97.2% (active); in assay [6] (setting [7]), 66%; in assay [6] (setting [8]), 96% (active); in assay [6] (at 50.0 µM) it was 98.3% (active).

On to `CC1CCC2(CC1)NC1=C(CC(C)CC1)C1=C2CC(C)CC1` (configuration not stated), for which the growth inhibition in assay [1] (setting [7]) was 46%; in assay [1] (setting [8]) it was 87% (active); in assay [1] (at 50.0 µM), 3.8%; in assay [2] (setting [7]), 28%; in assay [2] (setting [8]), 85% (active); in assay [2] (at 50.0 µM), -29.6%. The growth inhibition in assay [3] (setting [7]) is -1%; in assay [3] (setting [8]), 27%; in assay [3] (at 50.0 µM), -21.9%; in assay [4] (setting [7]), 14%; in assay [4] (setting [8]), 26%; in assay [4] (at 50.0 µM) it was 13.2%. Also, the growth inhibition in assay [5] (setting [7]) was -16%; in assay [5] (setting [8]), 17%; in assay [5] (at 50.0 µM), -4.4%; in assay [6] (setting [7]), 32%; in assay [6] (setting [8]) it was 89% (active); in assay [6] (at 50.0 µM), 10.4%.

Take `CN(C)CC/C(=N\Nc1ccc([N+](=O)[O-])cc1)c1ccccc1`: the growth inhibition in assay [1] (setting [7]) is 12%; in assay [1] (setting [8]) it was 65%; in assay [1] (at 50.0 µM), 99.5% (active); in assay [2] (setting [7]), 8%; in assay [2] (setting [8]), 86% (active); in assay [2] (at 50.0 µM) it was 84.4% (active). In addition, the growth inhibition in assay [3] (setting [7]) is 29%; in assay [3] (setting [8]), 96% (active); in assay [3] (at 50.0 µM), 99.2% (active); in assay [4] (setting [7]), 1%; in assay [4] (setting [8]) it was 62%; in assay [4] (at 50.0 µM), 98.8% (active). Besides, the growth inhibition in assay [5] (setting [7]) is 8%; in assay [5] (setting [8]) it was 98% (active); in assay [5] (at 50.0 µM), 99.7% (active); in assay [6] (setting [7]), 19%; in assay [6] (setting [8]), 97% (active); in assay [6] (at 50.0 µM), 98.5% (active).

`S=c1[nH]c2c(-c3ccccc3)cccc2s1`: the growth inhibition is -4% in assay [1] (setting [7]); 74% (active) in assay [1] (setting [8]); 62.1% in assay [1] (at 50.0 µM); -6% in assay [2] (setting [7]); 62% in assay [2] (setting [8]); 76.9% (active) in assay [2] (at 50.0 µM). For the same compound, the growth inhibition is 12% in assay [3] (setting [7]); 78% (active) in assay [3] (setting [8]); 86.2% (active) in assay [3] (at 50.0 µM); -16% in assay [4] (setting [7]); 41% in assay [4] (setting [8]); 60.5% in assay [4] (at 50.0 µM). Moreover, the growth inhibition in assay [5] (setting [7]) was -20%; in assay [5] (setting [8]), 44%; in assay [5] (at 50.0 µM) it was 53.8%; in assay [6] (setting [7]), 1%; in assay [6] (setting [8]), 65%; in assay [6] (at 50.0 µM), 87.5% (active).

On to `O=C(O)C(Br)C(Br)C(=O)Nc1ccc(Cl)c(Cl)c1` (configuration not stated), for which the growth inhibition is 91% (active) in assay [1] (setting [7]); 99% (active) in assay [1] (setting [8]); 96.3% (active) in assay [1] (at 50.0 µM); 52% in assay [2] (setting [7]); 99% (active) in assay [2] (setting [8]); 98.1% (active) in assay [2] (at 50.0 µM). Further, the growth inhibition in assay [3] (setting [7]) was 85% (active); in assay [3] (setting [8]), 99% (active); in assay [3] (at 50.0 µM), 96.8% (active); in assay [4] (setting [7]) it was 25%; in assay [4] (setting [8]) it was 99% (active); in assay [4] (at 50.0 µM), 84.7% (active). In addition, the growth inhibition was 96% (active) in assay [5] (setting [7]); 100% (active) in assay [5] (setting [8]); 98.8% (active) in assay [5] (at 50.0 µM); 48% in assay [6] (setting [7]); 99% (active) in assay [6] (setting [8]); 96% (active) in assay [6] (at 50.0 µM).
